The list is not random: actives were taken first. Their share in the collection is about 2.3%.
GLD-1 TGE inh – GLD-1-TGE RNA interaction inhibition (C. elegans). Q17339. purified GLD-1 + fluorescein TGE RNA, fluorescence polarization. inhibition, % at 5.96 µM. actives 0.44% (n = 320,000). AID 2280;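 active means percent inhibition above a per-plate cutoff, the plate mean of test compounds plus 3 SD, cut at about 30% in these data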;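 further: 0% = DMSO wells with GLD-1 and probe and 100% = wells lacking GLD-1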
Bcl-xL primary – Bcl-xL (human) inhibition; GST-Bcl-xL / FITC-Bim BH3 peptide fluorescence polarization; inhibition, % at 10.9 µM; actives 0.7% (n = 320,000);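 active means inhibition above the mean of all tested compounds plus 3 SD, cutoff set per campaign, cut at about 30% in these data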;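 further: 0% = DMSO wells and 100% = unlabeled Bim-BH3 peptide competitor; inhibitors lower millipolarization by displacing the labeled peptide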
Target sequence (Q07817 whole entry, looked up): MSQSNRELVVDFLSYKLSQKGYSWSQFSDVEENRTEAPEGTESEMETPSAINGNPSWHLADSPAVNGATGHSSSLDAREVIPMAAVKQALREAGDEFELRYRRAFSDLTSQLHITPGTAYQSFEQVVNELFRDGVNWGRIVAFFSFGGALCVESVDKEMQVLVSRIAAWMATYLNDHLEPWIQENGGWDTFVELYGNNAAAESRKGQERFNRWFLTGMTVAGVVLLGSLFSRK
MCL1-BIM inh – disrupts human MCL1 binding to BIM-BH3 peptide; inhibition, % at 10.9 µM; actives 0.68% (n = 320,000); GST-MCL1 / FITC-Bim-BH3 fluorescence polarization; Q07820;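 active means inhibition above the mean inhibition of all tested compounds plus 3 SD, set per campaign, cut at about 40% in these data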;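 further: 0% = DMSO wells and 100% = unlabeled Bim-BH3 peptide control; higher means more loss of mP so more displacement of Bim peptide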
Target sequence (Q07820 whole entry, looked up): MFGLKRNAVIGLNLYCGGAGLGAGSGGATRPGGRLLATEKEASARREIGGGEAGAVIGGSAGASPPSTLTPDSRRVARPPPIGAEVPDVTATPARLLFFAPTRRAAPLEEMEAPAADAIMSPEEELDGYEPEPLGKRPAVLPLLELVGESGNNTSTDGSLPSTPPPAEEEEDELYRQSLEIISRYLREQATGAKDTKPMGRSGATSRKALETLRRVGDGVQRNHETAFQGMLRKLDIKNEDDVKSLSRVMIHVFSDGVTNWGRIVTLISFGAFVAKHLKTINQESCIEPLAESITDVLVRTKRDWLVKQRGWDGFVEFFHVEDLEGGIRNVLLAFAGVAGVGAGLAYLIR
Mcl1-Noxa inh – Mcl-1/Noxa interaction inhibition; inhibition, % at 21.7 µM; AID 1022; TR-FRET Mcl-1/Noxa peptide binding, 2 h; Q07820; actives 1.5% (n = 220,000);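 active means compounds that cut the protein-peptide binding signal by more than 50% relative to plate controls in a single-dose test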;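 further: His-tagged Mcl-1 with rhodamine Noxa BH3 peptide and terbium anti-His antibody; 0% = Mcl-1 plus Noxa peptide wells and 100% = peptide-only wells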
Bim-Mcl-1 – inhibitors of Bim-Mcl-1 interaction, human | Q07820 | Bead-based flow cytometry, Bim peptide-Mcl-1 binding | inhibition, % at 10 µM | actives 0.1% (n = 190,000); in the data active means inhibition above about 40%;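 further: 0% = no compound tracer wells and 100% = peptide blocker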
Mcl1 Bid PPI – disrupts binding of human Mcl-1 to Bid peptide; Q07820; TR-FRET Mcl-1/Bid-Dy647 peptide binding, 1536-well; inhibition, % at 21.7 µM; actives 0.97% (n = 220,000); AID 1021;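 active means compounds that cut the binding signal by more than half at the single screening dose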;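 further: His-tagged Mcl-1 with europium anti-His antibody binding Bid BH3 peptide; 0% = Mcl-1 plus peptide wells and 100% = peptide-only wells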
* hit, by the source's call; . = no result shown.

SMILES | GLD-1 TGE inh | Bcl-xL primary | MCL1-BIM inh | Mcl1-Noxa inh | Bim-Mcl-1 | Mcl1 Bid PPI
CCOc1cc(/C=C2\C(=O)NN(c3ccccc3)C2=O)cc([N+](=O)[O-])c1O | 4 | 20 | 29 | 51* | 0 | -12
CCn1c(=O)c2sccc2n2c(CCCC(=O)N3CCN(c4ccccn4)CC3)nnc12 | -3 | 3 | 0 | . | . | .
CCN1CCCc2cc(CN(CCN3CCOCC3)C(=S)Nc3ccc(C)cc3)ccc21 | 3 | 5 | -1 | 69* | -2 | -94
COc1ccccc1N1CCN(C(=O)CCC(=O)N2CCN(c3ccccc3OC)CC2)CC1 | -10 | 1 | 0 | . | . | .
CC1(C)CC(=O)C2=C(C1)N(c1cccc(O)c1)C1=C(C2)C(=O)CC(C)(C)C1 | 40* | 81* | 74* | 20 | -2 | -26
O=C(COC(=O)Cn1cnc2ccccc21)Nc1ccc2c(c1)C(=O)c1ccccc1C2=O | 6 | 16 | 18 | 84* | 0 | 65*
COc1cccc(N/C=C/C(=O)c2ccc(Br)cc2)c1 | 0 | 0 | -5 | . | . | .
O=C(NCCCO)Nc1ccc2nc(-c3ccco3)c(-c3ccco3)nc2c1 | 54* | 120* | 158* | 101* | 31 | 55*
CC(C)c1c(Cl)c(O)c(-c2ccccc2)c(=O)n1-c1ccc(F)cc1 | 4 | 3 | -1 | 31 | -1 | 57*
CCOC(=O)c1nnn(CC(=O)Nc2ccccc2)c1C(=O)OCC | 7 | 0 | -2 | 8 | -3 | -30
OCCN1CCN(C(c2cccs2)c2ccc3cccnc3c2O)CC1 (centres undefined) | . | . | . | 95* | 4 | 82*
CC(=O)Nc1ccc(NC(=O)[C@@H](NC(=O)c2ccccc2F)C(C)C)cc1 | 0 | 6 | -8 | . | . | .
COc1ccccc1-c1nnc(SC/C(O)=C(\C#N)c2nc3ccccc3[nH]2)n1C1CCCCC1 | 3 | 6 | -3 | -47 | -6 | -44
O=c1oc2ccccc2c(Nc2cc3ccccc3cc2O)c1[N+](=O)[O-] | 5 | 5 | 7 | 53* | -5 | -23
Cc1ccc(NC(=O)CN2C(=O)S/C(=C\c3cccn3-c3cccc(C(=O)O)c3)C2=O)c(C)c1 | -4 | 0 | 1 | 93* | 4 | 45
Cc1ccc(CNc2nc3ccc(C)cc3n3cnnc23)cc1 | 2 | -2 | -6 | 20 | -3 | 10
CCCN(CC(=O)Nc1ccccc1C)C(=O)C1CCN(S(=O)(=O)c2ccccc2C(F)(F)F)CC1 | 10 | 1 | 0 | . | . | .
O=C(Nc1ccc(Cl)c(Cl)c1)Nc1nc(-c2ccccc2)cs1 | 1 | 6 | 3 | 51* | -2 | 30
O=C1/C(=C/c2ccccc2)SC(=S)N1C1CCS(=O)(=O)C1 (centres undefined) | 5 | 6 | 10 | -9 | . | -26
N#C/C(=C\c1ccccc1Cl)C(=O)Nc1ccccn1 | -2 | 7 | 7 | . | . | .
Cc1ccccc1CSc1nnc(NC(=O)Cc2cccs2)s1 | -1 | 0 | -6 | 66* | -3 | 20
N#CC1=C(N)OC2=C(CC/C2=C\c2ccccc2)C1c1ccccc1 (centres undefined) | 41* | 8 | -20 | -5 | -7 | -9
COc1ccccc1CNC(=O)CN(C)Cc1ccc(SC)cc1 | 3 | 0 | -3 | . | . | .
CN(CC(=O)Nc1ccc(N2CCOCC2)cc1)CC(=O)Nc1ccc(N2CCOCC2)cc1 | -4 | 4 | -9 | -16 | . | -102
OCC1CCCN(c2nc(CN3CCCCC3)nc3scc(-c4ccccc4)c23)C1 (centres undefined) | -3 | 1 | 10 | 1 | -2 | 97*
SMILES | GLD-1 TGE inh | Bcl-xL primary | MCL1-BIM inh | Mcl1-Noxa inh | Bim-Mcl-1 | Mcl1 Bid PPI
O=C1ON=C(c2ccccc2)/C1=C/c1ccc(-c2ccccc2[N+](=O)[O-])o1 | 12 | 18 | 29 | 67* | -8 | -11
CCOc1ccc(NC(=O)CN2C(=O)/C(=C3\SC(=S)N(C4CCS(=O)(=O)C4)C3=O)c3ccccc32)cc1 (centres undefined) | . | . | . | 68* | . | 81*
CCOC(=O)c1c(C)n(-c2ccc(C)cc2)c2c(C(C(C)=O)C(=O)O)c(Br)c(O)c(O)c12 (centres undefined) | 2 | 13 | 9 | 24 | 0 | -42
Cc1cc(C)c(S(N)(=O)=O)c(C)c1N(C)S(=O)(=O)c1ccc(Cl)cc1 | -4 | 4 | 3 | . | . | .
Cc1c(C(=O)c2ccc(Cl)cc2[N+](=O)[O-])c2ccccn2c1CCC#N | 19 | 3 | 5 | 4 | -4 | -13
Cc1oc(/N=C/c2ccccc2O)c(C#N)c1C | 18 | 13 | 9 | . | -3 | -20
COc1ccc(-c2c(-c3cc(OC)cc(OC)c3)n(C)c3ccc(-c4cc(F)cc(OC)c4)cc23)cc1 | -3 | 1 | 3 | . | . | .
O=C(CSc1nc2ncc(Br)cc2[nH]1)c1cccc([N+](=O)[O-])c1 | 5 | -1 | -8 | 64* | -2 | -81
CC1(C)CC(=O)C(C=NCCN2CCN(CCc3ccccc3)CC2)=C(O)C1 | -2 | -10 | -15 | 14 | 51* | -8
CCOc1ccc(/C=N/NC(=O)Cc2ccccc2)cc1CN1CC2CC(C1)c1cccc(=O)n1C2 (centres undefined) | 0 | -1 | 1 | . | . | .
Nc1ccc(-c2nc3ccc(C(=O)O)cc3s2)cc1 | 1 | 7 | 12 | 57* | -12 | -37
O=C(NC1CCC(O)CC1)c1ccc(-c2ccc([N+](=O)[O-])cc2)o1 (centres undefined) | 5 | 2 | 0 | 71* | . | 25
Cc1c(C(=O)N2CCN(C(c3ccccc3)c3ccccc3)CC2)oc2ccccc12 | -2 | -1 | 3 | . | . | .
Cn1c(CC(=O)NNC(=O)c2ccccc2[N+](=O)[O-])nc2ccccc21 | 3 | 4 | 9 | . | . | .
O=C(COC(=O)c1ccccc1NC(=O)c1ccco1)Nc1ncc(Cl)cc1Cl | 8 | 5 | -3 | 27 | -2 | -6
C=CCc1ccc(OCCOCCOc2cccc3ccc(C)nc23)c(OC)c1 | 2 | 2 | 10 | 16 | 1 | 80*
O=C(CCN1C(=O)/C(=C\C=C\c2ccccc2)SC1=S)Nc1ccc(C(=O)O)cc1 | -10 | 0 | 13 | . | . | .
C=CCn1c(SCC(=O)Nc2sc3c(c2C#N)CCC3)nnc1C1COc2ccccc2O1 (centres undefined) | 2 | -5 | -4 | 30 | 0 | 55*
COc1ccc(/C=N/n2c(-c3ccccc3)n[nH]c2=S)cc1 | 1 | -29 | -9 | . | . | .
COc1ccc(N2CCN(Cc3nc(-c4ccc(Cl)cc4Cl)no3)CC2)cc1 | 6 | 1 | 1 | 56* | -1 | -79
CC(C)NC(=O)N(C)C[C@H]1Oc2ccc(NC(=O)Nc3ccc(C(F)(F)F)cc3)cc2C(=O)N([C@H](C)CO)C[C@@H]1C | 3 | . | . | . | . | .
CCS(=O)(=O)N1CCC(C(=O)Nc2ccc(C(C)=O)cc2)CC1 | -12 | 0 | 0 | . | . | .
Cc1oc2cc(O)ccc2c(=O)c1-c1cnn(-c2ccccc2)c1 | -2 | 8 | 10 | -14 | -1 | -58
Cc1ccc(C(=O)Nc2nc(-c3cc(Cl)sc3Cl)cs2)cc1 | 4 | 1 | 5 | 53* | 5 | -5
Cc1oc2cc(O)ccc2c(=O)c1-c1ccccc1 | 5 | 6 | 9 | 6 | 0 | -12
Cc1ccc(C(=O)Nc2nc(-c3ccc([N+](=O)[O-])cc3)cs2)o1 | 0 | 0 | 10 | 65* | -1 | 56*

Screening results: PubChem, several laboratories
